Test results published in PubChem BioAssay AID1159580 (chemical genetic matrix, 2015).
Hit rate of the full screen: of about 5,500 compounds, about 2,000 (36%) were called active. Inconclusive results (about 18%) are left out. Rule as the data show it: active = normalized growth mostly below about 0.91 (no sharp cut-off); inconclusive = no clear call, values can overlap the other calls; inactive = mostly above about 0.92. Some of the results follow.

Test: chemical genetic growth profiling, strain panel (AID 1159580);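 also: tested at 20 µM; growth read once vehicle control cultures reached saturation at 30 °C; 1 = growth at the plate median or of vehicle wells; lower values mean less growth of the strain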
Conditions: S. cerevisiae deletion strains, growth OD

Measured: normalized growth

CC1C(c2ccccc2)N(C)C(c2ccccc2)CC1(O)c1ccc(F)cc1 (stereo unspecified)
inactive: locus YAR019C, strain CDC15, stronger effect = lower value 0.988 | locus YBL105C, strain PKC1, stronger effect = lower value 0.991 | locus YBR135W, strain CKS1, stronger effect = lower value 0.99 | locus YBR136W, strain MEC1, stronger effect = lower value 0.994 | locus YBR160W, strain CDC28, stronger effect = lower value 0.995 | locus YDL017W, strain CDC7, stronger effect = lower value 0.997 | locus YDL028C, strain MPS1, stronger effect = lower value 1 | locus YDL101C, strain DUN1, stronger effect = lower value 0.986 | locus YDL108W, strain KIN28, stronger effect = lower value 1.01 | locus YDL132W, strain cdc53, stronger effect = lower value 0.989 | locus YDL214C, strain PRR2, stronger effect = lower value 0.976 | locus YDR052C, strain DBF4, stronger effect = lower value 0.995 | locus YDR054C, strain cdc34, stronger effect = lower value 0.993 | locus YDR226W, strain ADK1, stronger effect = lower value 0.992 | locus YDR477W, strain SNF1, stronger effect = lower value 0.992 | locus YER123W, strain YCK3, stronger effect = lower value 0.934 | locus YER133W, strain GLC7, stronger effect = lower value 0.995 | locus YFL009W, strain cdc4, stronger effect = lower value 0.989 | locus YFL029C, strain CAK1, stronger effect = lower value 0.99 | locus YFR003C, strain YPI1, stronger effect = lower value 0.999 | locus YFR019W, strain FAB1, stronger effect = lower value 0.996 | locus YFR028C, strain CDC14, stronger effect = lower value 0.984 | locus YGR040W, strain KSS1, stronger effect = lower value 0.997 | locus YGR052W, strain FMP48, stronger effect = lower value 1.11 | locus YGR092W, strain DBF2, stronger effect = lower value 0.968 | locus YHR079C, strain IRE1, stronger effect = lower value 1.14 | locus YHR082C, strain KSP1, stronger effect = lower value 1.13 | locus YHR205W, strain SCH9, stronger effect = lower value 0.979 | locus YIL147C, strain SLN1, stronger effect = lower value 1 | locus YJL095W, strain BCK1, stronger effect = lower value 1.1 | locus YJL128C, strain PBS2, stronger effect = lower value 0.952 | locus YJL157C, strain FAR1, stronger effect = lower value 0.972 | locus YJR016C, strain ILV3, stronger effect = lower value 0.989 | locus YJR066W, strain TOR1 (second series), stronger effect = lower value 0.983 | locus YJR066W, strain TOR1, stronger effect = lower value 1.13 | locus YKL048C, strain ELM1, stronger effect = lower value 0.982 | locus YKL067W, strain YNK1, stronger effect = lower value 0.98 | locus YKL101W, strain HSL1, stronger effect = lower value 0.99 | locus YKL193C, strain SDS22, stronger effect = lower value 0.994 | locus YKL203C, strain TOR2, stronger effect = lower value 1.06 | locus YLR113W, strain HOG1, stronger effect = lower value 1.04 | locus YLR133W, strain CKI1, stronger effect = lower value 0.98 | locus YLR403W, strain SFP1, stronger effect = lower value 0.99 | locus YML070W, strain DAK1, stronger effect = lower value 0.973 | locus YMR001C, strain CDC5, stronger effect = lower value 0.982 | locus YMR205C, strain PFK2 (second series), stronger effect = lower value 0.989 | locus YMR277W, strain FCP1, stronger effect = lower value 0.997 | locus YNL006W, strain LST8, stronger effect = lower value 0.977 | locus YNL020C, strain ARK1, stronger effect = lower value 0.984 | locus YNL161W, strain CBK1, stronger effect = lower value 1 | locus YNL183C, strain NPR1, stronger effect = lower value 1.14 | locus YNL207W, strain RIO2, stronger effect = lower value 0.999 | locus YNL222W, strain SSU72, stronger effect = lower value 0.99 | locus YNL307C, strain MCK1 (second series), stronger effect = lower value 0.987 | locus YOL078W, strain AVO1, stronger effect = lower value 0.992 | locus YOL136C, strain PFK27, stronger effect = lower value 0.99 | locus YOR061W, strain CKA2, stronger effect = lower value 0.972 | locus YOR119C, strain RIO1, stronger effect = lower value 1.04 | locus YOR231W, strain MKK1, stronger effect = lower value 1.1 | locus YOR329C, strain SCD5, stronger effect = lower value 0.992 | locus YPL031C, strain PHO85, stronger effect = lower value 0.984 | locus YPL153C, strain RAD53, stronger effect = lower value 0.983 | locus YPL204W, strain HRR25, stronger effect = lower value 1 | locus YPL209C, strain IPL1, stronger effect = lower value 1 | locus YPL256C, strain CLN2, stronger effect = lower value 1.1 | locus YPR025C, strain CCL1, stronger effect = lower value 0.995 | locus YPR106W, strain ISR1, stronger effect = lower value 0.999 | locus YPR111W, strain DBF20, stronger effect = lower value 0.99 | strain NNK1, stronger effect = lower value 0.998 | strain TSCII, stronger effect = lower value 0.987
active: locus YHR030C, strain SLT2, stronger effect = lower value 1.26 [resistant]
